Measured values: PubChem BioAssay (EPA / NIEHS)
Where a structure was tested more than once in an assay, its records may differ in their call. Active and inactive are the calls of the source. The calls were made as follows: active = hit-call score of the fitted dose curve at least 0.9, where 1 is the maximum; inactive = score below 0.9.

assay: ATG_PPRE_CIS: Attagene CIS-FACTORIAL HepG2 Assay for human Peroxisome Proliferator-activated Response Element (PPRE) (AID 2282958); conditions: HepG2 PPRE cis-element reporter, Attagene transcription factor profiling; actives raise or lower the signal
Procedure: ATG_CIS is a cell-based, multiplexed-readout assay that uses HepG2, a human liver cell line, with measurements taken at 24 hours after chemical dosing in a 24-well plate.ATG_PPRE_CIS is one of 52 assay component(s) measured or calculated from the ATG_CIS assay. It is designed to make measurements of mRNA induction, a form of inducible reporter, as detected with fluorescence intensity signals by Reverse transcription polymerase chain reaction (RT-PCR) and Capillary electrophoresis technology.Data from the assay component ATG_PPRE_CIS was analyzed into 1 assay endpoint. This assay endpoint, ATG_PPRE_CIS, was analyzed with bidirectional fitting relative to DMSO as the negative control and baseline of activity. Using a type of inducible reporter, measures of mRNA for gain or loss-of-signal activity can be used to understand the reporter gene at the transcription factor-level as they relate to the gene PPARA and PPARD and PPARG. Furthermore, this assay endpoint can be referred to as a primary readout, because this assay has produced multiple assay endpoints where this one serves a reporter gene function. To generalize the intended target to other relatable targets, this assay endpoint is annotated to the nuclear receptor intended target family, where the subfamily is non-steroidal.
Human liver HepG2 cells are transiently transfected with multiple reporter transcription units (MRTUs) in 6-well plates using FuGene 6 reagent (Roche; 3 ml FuGene/1 mg DNA). The MRTU constructs are regulated by a cis-regulating element (promoter). […] A major difference between the CIS and TRANS system is that in CIS activities of endogenous TFs are measured, whereas the TRANS assay evaluates changes in activities of exogenous, chimeric NR-Gal4 proteins. […] At the end of 24 hour incubation, total RNA was isolated using TriZol reagent (Invitrogen). The isolated RNA is then reverse-transcribed using oligo(dT) primer and Mo-MLV reverse transcriptase (Invitrogen) with DNAse I (Ambion) treatment for 30 min. The one-tenth of the produced cDNA was amplified by PCR using Taq DNA polymerase (Invitrogen) and two reporter sequence-specific primers. The PCR products were fluorescently labeled by primer extension with 6-arboxyfluorescein (6-FAM) 5'-labeled reporter sequence-specific primer (2 min at 95 C, 20 s at 68 C and 10 min at 72 C) and these products were digested with 5U of HpaI (New England Biolabs) for 2h at 37 C. The fragments were purified using Qiaquick PCR columns (Qiagen), analyzed on an ABI 3130xL genetic analyzer (Applied Biosystems) with peak positions identified by using a set of X-rhodamine (ROX)-labeled MapMarker1000 molecular weight standards (BioVentures). The raw capillary electrophoresis data was processed using Attagraph software (Attagene).

SMILES	outcome	AC50
c1ccc2cc3ccccc3cc2c1	inactive	–
Cc1nc(-c2ccccn2)ncc1C(=O)Nn1cc(C)c2cc(F)ccc21	inactive	–
NC(=O)N(O)[C@@H]1COc2cc(OCc3ccccc3)ccc21	inactive	–
c1ccc2c(c1)-c1cccc3c1c-2cc1ccccc13	inactive	2.26 µM (active)
OCC(CO)(CO)CO	inactive	–
C[Si](C)(C)C(F)(F)C(F)(F)C(F)(F)F	inactive	–
O=c1[nH]cnc2c1ncn2[C@H]1CC[C@@H](CO)O1	inactive	–
CCc1ccc(O)c(C(C)(C)C)c1	–	42 µM (active)
Cn1c(=O)c2[nH]cnc2n(C)c1=O	inactive	–
OC(O)(C(F)C(O)(O)C(F)(F)F)C(F)(F)F	inactive	3.62 µM (active)
CCCCOC(=O)c1ccccc1	inactive	–
C=CCc1cc(S(=O)(=O)c2ccc(O)c(CC=C)c2)ccc1O	–	8.96 µM (active)
CC(C)CCCCCCOC(=O)C1CCCCC1C(=O)OCCCCCCC(C)C (stereo not given)	inactive	–
OC(Cn1cncn1)(Cn1cncn1)c1ccc(F)cc1F	inactive	–
CCCCCCCCCC	inactive	–
CCCCC(CC)C(=O)OCCOCCOCCOC(=O)C(CC)CCCC (stereo not given)	inactive	–
O=C(NO)C1(NS(=O)(=O)c2ccc(Oc3ccc(F)cc3)cc2)CCOCC1	inactive	–
O=C(O)c1cccc(C(=O)O)c1	inactive	–
S=P(N1CC1)(N1CC1)N1CC1	inactive	–

SMILES	outcome	AC50
CCCCCCCC1CCC(=O)O1 (stereo not given)	inactive	–
NCC(F)(F)C(F)(F)C(F)(F)C(F)(F)F	inactive	–
CCCCCCCC/C=C\CCCCCCCC(=O)OC[C@@H](O)[C@H]1OC[C@H](O)[C@H]1O	inactive	–
CCCCCOC(C)=O	inactive	–
O=C(Cl)C(F)(F)C(F)(F)C(F)(F)C(=O)Cl	inactive	–
NNC(=O)c1ccncc1	inactive	–
NC(N)=O	inactive	–
CC(C)c1nnc2ccc(-c3ocnc3-c3cc(F)ccc3F)cn12	inactive	–
O=C(N[C@H](CO)[C@H](O)c1ccc([N+](=O)[O-])cc1)C(Cl)Cl	inactive	–
NC(=O)N1c2ccccc2C=Cc2ccccc21	inactive	–
Cn1cc[nH]c1=S	inactive	–
CCCCCCOC(=O)CC(CC(=O)OCCCCCC)(OC(=O)CCC)C(=O)OCCCCCC	inactive	–
CC(C)CC(C)O (stereo not given)	inactive	–
c1ccc(C(O[C@@H]2CCCN(CCc3ccc4c(c3)OCO4)C2)c2ccccc2)cc1	inactive	–
FC(F)(F)COC(OCC(F)(F)F)OCC(F)(F)F	inactive	–
CCCCN1C(=O)[C@@H]([C@H](O)C2CCCCC2)NC(=O)C12CCN(Cc1ccc(Oc3ccc(C(=O)O)cc3)cc1)CC2	–	54 µM (active)
Nc1ccn([C@@H]2O[C@H](CO)[C@@H](O)[C@@H]2O)c(=O)n1	inactive	–
CCn1nc(C)c2c1C(=O)NCC(c1ccc(O)cc1)=N2	inactive	–
FC(F)C(F)(F)COCC1CO1 (stereo not given)	inactive	–
